Reference: PubChem BioAssay (NCI)
About 83,000 compounds went through this panel and 20% of them were active in at least one assay; those are over-represented in the sample as a whole.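 Each cell line was grown in a 96-well plate and treated with one concentration of compound for 48 hours. Values below 10 were considered active.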 Active and inactive are the calls of the source.

What was measured:
Assay in all cases: NCI-60 one-dose screen, 48 h (100 = growth as untreated, 0 = no growth, -100 = all killed)
Conditions in all cases: 10 µM unless noted
HCT-15 colon = tested on: HCT-15 colon
HT29 colon = tested on: HT29 colon
SNB-19 CNS = tested on: SNB-19 CNS
U251 CNS = tested on: U251 CNS
PC-3 prostate = tested on: PC-3 prostate
SK-MEL-5 melanoma = tested on: SK-MEL-5 melanoma
UACC-62 melanoma = tested on: UACC-62 melanoma
LOX IMVI melanoma = tested on: LOX IMVI melanoma
SK-MEL-28 melanoma = tested on: SK-MEL-28 melanoma
SNB-75 CNS = tested on: SNB-75 CNS

Row | SMILES | growth (HCT-15 colon) | growth (HT29 colon) | growth (SNB-19 CNS) | growth (U251 CNS) | growth (PC-3 prostate) | growth (SK-MEL-5 melanoma) | growth (UACC-62 melanoma) | growth (LOX IMVI melanoma) | growth (SK-MEL-28 melanoma) | growth (SNB-75 CNS)
1 | CCCC(=O)NC(c1cccnc1)c1ccc2c(C)ccnc2c1O (configuration not stated) | 26.9% (inactive) | 20.3% (inactive) | 37.8% (inactive) | 26.7% (inactive) | 36.4% (inactive) | 4.06% (active) | -7.84% (active) | 9.72% (active) | 30.4% (inactive) | –
2 | O=C(Nc1cccc(Cl)c1)Nc1nc2ccc(-c3cccc4ccccc34)cc2s1 | 34.1% (inactive) | 49.4% (inactive) | 56.4% (inactive) | 35.4% (inactive) | 24.9% (inactive) | 54.4% (inactive) | 42.3% (inactive) | – | 73.3% (inactive) | –
3 | COc1cc(/C=C2\SC(=O)NC2=O)ccc1OCC(=O)Nc1ccc(C(=O)/C=C/c2cc3ccccc3nc2Cl)cc1 | 89.7% (inactive) | 69.9% (inactive) | 85.6% (inactive) | 90.3% (inactive) | 82.1% (inactive) | 32.7% (inactive) | 84.3% (inactive) | 81.6% (inactive) | 105% (inactive) | –
4 | O=C(Nc1cccc(Cl)c1)Nc1nc2ccc([N+](=O)[O-])cc2s1 | 1.52% (active) | 4.55% (active) | 21.2% (inactive) | 5.89% (active) | 6.96% (active) | -75.3% (active) | -40.2% (active) | – | 0.117% (active) | –
5 | COc1ccc(N2CCN(C(=O)CSc3ccc(-c4nc5cc(C)c(C)cc5[nH]4)cn3)CC2)cc1 | 52.8% (inactive) | 85.7% (inactive) | 87.5% (inactive) | 95.9% (inactive) | 56.4% (inactive) | 3.13% (active) | 45.3% (inactive) | 56.8% (inactive) | 74.4% (inactive) | –
6 | O=C(CN1C(=O)CSC1=O)Nc1ccc(C(=O)/C=C/c2cc3ccccc3nc2Cl)cc1 | 79.3% (inactive) | 17.4% (inactive) | 83.4% (inactive) | – | 70.5% (inactive) | 34% (inactive) | 74% (inactive) | 37.5% (inactive) | 95.4% (inactive) | –
7 | CCCC(=O)NC(c1cccnc1)c1cc(Cl)c2cccnc2c1O (configuration not stated) | 18.5% (inactive) | 35.5% (inactive) | 19.4% (inactive) | 24.2% (inactive) | 41.1% (inactive) | 34.3% (inactive) | 23.8% (inactive) | 32.7% (inactive) | 51.9% (inactive) | –
8 | Oc1ccc(CSc2nnc(-c3ccccc3)n2-c2ccccc2)c2cccnc12 | 13.6% (inactive) | 52.4% (inactive) | 12.6% (inactive) | 12.8% (inactive) | 23% (inactive) | -22% (active) | -34.1% (active) | 5.5% (active) | 17.7% (inactive) | –
9 | O=C(CCCCCCN1CC(=O)N2[C@@H](c3cccc(Br)c3)c3[nH]c4ccccc4c3C[C@H]2C1=O)NO | 68.7% (inactive) | 14.8% (inactive) | 38% (inactive) | 25% (inactive) | 32.8% (inactive) | 15.2% (inactive) | 1.57% (active) | -59.8% (active) | 26.6% (inactive) | –
10 | Oc1ccc(CSc2nnc(-c3ccccc3)o2)c2cccnc12 | 10.6% (inactive) | 88.8% (inactive) | 17% (inactive) | 10.9% (inactive) | 21.8% (inactive) | 6.95% (active) | 5.32% (active) | 5.66% (active) | 21.7% (inactive) | –
11 | CN(c1ccc(F)cc1)S(=O)(=O)c1ccc(-c2cnc(C3CC3)o2)cc1 | 17.9% (inactive) | 13.9% (inactive) | 36.9% (inactive) | – | 17.8% (inactive) | 26.8% (inactive) | 30.5% (inactive) | – | 56.7% (inactive) | –
12 | O=C(CN1C(=O)S/C(=C\c2ccccc2)C1=O)Nc1ccc(C(=O)/C=C/c2cc3ccccc3nc2Cl)cc1 | 88.5% (inactive) | 94.8% (inactive) | 86.2% (inactive) | 93.4% (inactive) | 81.6% (inactive) | 24.3% (inactive) | 66.2% (inactive) | 73.3% (inactive) | 95.8% (inactive) | –
13 | O=C(/C=C1\C=CN(CCCCCCF)c2ccccc21)n1ccc2ccccc21 | 101% (inactive) | 98.3% (inactive) | 97.1% (inactive) | 98.9% (inactive) | 84.7% (inactive) | 94.4% (inactive) | 76% (inactive) | 101% (inactive) | 106% (inactive) | –
14 | Oc1ccc(-c2nnc(SCc3ccc(O)c4ncccc34)o2)cc1 | 7.43% (active) | 24% (inactive) | 12.8% (inactive) | 13.2% (inactive) | 9.97% (active) | -17.1% (active) | -12.7% (active) | 7.94% (active) | 22.7% (inactive) | –
15 | Cc1cc(NS(=O)(=O)c2ccc(-c3cnc(C4CC4)o3)cc2)ccc1I | 30.5% (inactive) | 14.2% (inactive) | 40.1% (inactive) | 30.1% (inactive) | 22.7% (inactive) | 31.5% (inactive) | 30.3% (inactive) | – | 62% (inactive) | –
16 | O=C(/C=C1\C=CN(CCCCF)c2ccccc21)n1ccc2ccccc21 | 102% (inactive) | 107% (inactive) | 105% (inactive) | 105% (inactive) | 103% (inactive) | 98.8% (inactive) | 89.2% (inactive) | 106% (inactive) | 108% (inactive) | –
17 | O=C(Nc1ccc(Cl)cc1)Nc1nc2ccc([N+](=O)[O-])cc2s1 | -42.7% (active) | 1.88% (active) | 11.5% (inactive) | -11% (active) | -7.8% (active) | -83.7% (active) | -30.2% (active) | – | -12.3% (active) | –
18 | Cc1cc(F)cc(NS(=O)(=O)c2ccc(-c3cnc(C4CC4)o3)cc2)c1 | 22.4% (inactive) | 8.59% (active) | 35.2% (inactive) | 22.6% (inactive) | 17.4% (inactive) | 21.5% (inactive) | 25.6% (inactive) | – | 60.4% (inactive) | –
19 | COc1cc(NC2=C(Cl)C(=O)c3nc(C)ccc3C2=O)cc(OC)c1 | – | 24.9% (inactive) | 30.4% (inactive) | 36.8% (inactive) | 28% (inactive) | -74.9% (active) | -43.6% (active) | -82.6% (active) | -73.1% (active) | -4.09% (active)
20 | CC(=O)c1sc(Nc2cccc(Nc3nc(C)c(C)s3)c2)nc1C | – | 70% (inactive) | 90.9% (inactive) | 65.7% (inactive) | 51.3% (inactive) | 55.8% (inactive) | 48.8% (inactive) | 48.1% (inactive) | 71.5% (inactive) | 62.9% (inactive)
21 | CCOC(=O)c1nn(-c2ccc(C)cc2)c(=O)c2c(N)c(C#N)c(-c3ccc(OC)cc3)cc12 | – | 99.4% (inactive) | 91.3% (inactive) | 103% (inactive) | 94.8% (inactive) | 99.9% (inactive) | 94.9% (inactive) | 95.5% (inactive) | 100% (inactive) | 67.3% (inactive)
22 | COc1ccc(-c2nnc(SCc3ccc(O)c4ncccc34)n2-c2ccccc2)cc1 | – | 59.2% (inactive) | 14.4% (inactive) | 11.2% (inactive) | 20.7% (inactive) | -11% (active) | 2.62% (active) | -10.9% (active) | 20.2% (inactive) | –
23 | CN1CCN(c2ccc3c(c2)nc(NNC(=O)c2ccncn2)c2cccn23)CC1 | – | 32.7% (inactive) | 35.1% (inactive) | 34% (inactive) | 46.5% (inactive) | 13.7% (inactive) | 22.2% (inactive) | 11.4% (inactive) | 28.3% (inactive) | 61.9% (inactive)
24 | NCCN1CCN(c2nc(-c3ccccc3)nc3nc(-c4ccccc4)oc23)CC1 | – | -52.8% (active) | -19.7% (active) | -51.4% (active) | 15% (inactive) | 78.7% (inactive) | 101% (inactive) | -90.6% (active) | -85.4% (active) | -77.1% (active)
25 | CCOC(=O)CC(=O)CSC1=NC2C(NN1)N(C)C(=O)N2C (configuration not stated) | – | 62.9% (inactive) | 97.4% (inactive) | 98.6% (inactive) | 89.4% (inactive) | 99.6% (inactive) | 89.4% (inactive) | 92.9% (inactive) | 89.3% (inactive) | 99% (inactive)
26 | CC(=O)Oc1ccc(CCN2C(=O)CSC2=S)cc1 | – | 107% (inactive) | 94.9% (inactive) | 104% (inactive) | 78.2% (inactive) | 86% (inactive) | 85.7% (inactive) | 41.6% (inactive) | 90.6% (inactive) | 103% (inactive)
27 | Clc1ccc(-c2csc(Nc3cccc(Nc4csc(-c5ccc(Cl)cc5)n4)c3)n2)cc1 | – | 88.1% (inactive) | 85.5% (inactive) | 85.4% (inactive) | 74.1% (inactive) | 96.2% (inactive) | 76% (inactive) | 63.8% (inactive) | 92.7% (inactive) | 96.8% (inactive)
28 | O=C(Cn1cc(CN2C(=O)c3ccc([N+](=O)[O-])cc3C2=O)nn1)Nc1ccc(F)cc1Cl | – | 102% (inactive) | 97.2% (inactive) | – | 92.6% (inactive) | 101% (inactive) | 92.3% (inactive) | 107% (inactive) | 99.9% (inactive) | 92.6% (inactive)
